The text below walks through data of PubChem BioAssay (NCATS).

In assay [1] the target is Glutathione peroxidase 1 (Homo sapiens) (UniProt P07203). Briefly: Primary qHTS Assay for Inhibitors of Recombinant Selenoprotein Glutathione Peroxidase 1 (GPX1) (AID 1845191). Further: nearly all actives have a fitted effect of over 65% in size. An outline of the steps: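 GR-coupled assay: compounds preincubated 30 min at room temperature with GPX1, then reaction started with CHP; final 10 nM GPX1, 1 mM GSH, 0.5 mM CHP, 0.5 mM NADPH, 100 nM GR, 0.01% BSA, pH 7.5 Tris buffer. NADPH fluorescence (340/450 nm) read at 0 and 15 min.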
Sequence of Glutathione peroxidase 1 (Homo sapiens) (P07203 whole entry, looked up): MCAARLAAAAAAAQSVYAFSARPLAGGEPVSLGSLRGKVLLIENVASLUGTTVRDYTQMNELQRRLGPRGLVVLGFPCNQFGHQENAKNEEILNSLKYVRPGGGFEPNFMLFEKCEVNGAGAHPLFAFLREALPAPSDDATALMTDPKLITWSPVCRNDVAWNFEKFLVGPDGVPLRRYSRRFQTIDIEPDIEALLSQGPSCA

Assay [2] deals with Phospholipid hydroperoxide glutathione peroxidase GPX4 (Homo sapiens) (UniProt P36969). Briefly: Primary qHTS Assay for Inhibitors of Recombinant Selenoprotein Glutathione Peroxidase 4 (GPX4) (AID 1845192). Further: nearly all actives have a fitted effect of over 65% in size. On activity change, negative = inhibition: series mostly up to about 50 µM; on the % scale 0 is the no-effect control and ±100 the full control effect. An outline of the steps: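 GR-coupled assay: recombinant GPX4 preincubated 30 min with compound at room temperature; final 200 nM GPX4, 1 mM GSH, 0.5 mM cumene hydroperoxide, 0.5 mM NADPH, 100 nM GR, 0.01% BSA, pH 7.5 Tris. NADPH fluorescence (340/450 nm) read at 0 and 15 min.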
Sequence of Phospholipid hydroperoxide glutathione peroxidase GPX4 (Homo sapiens) (P36969 whole entry, looked up): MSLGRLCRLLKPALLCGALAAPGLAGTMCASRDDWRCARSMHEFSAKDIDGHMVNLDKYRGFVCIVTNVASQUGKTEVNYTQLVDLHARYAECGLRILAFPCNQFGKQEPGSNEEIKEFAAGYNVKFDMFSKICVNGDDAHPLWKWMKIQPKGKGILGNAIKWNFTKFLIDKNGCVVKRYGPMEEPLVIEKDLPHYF

Assay [3] deals with Luciferin 4-monooxygenase (Photinus pyralis) (UniProt P08659). As to the kind of experiment: Primary firefly luciferase (FLuc) qHTS assay for identification of artifact compounds. (AID 1845220). Further: nearly all actives have a fitted effect of over 60% in size.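 On activity change, negative = inhibition: series mostly up to about 54 µM; plate controls were DMSO vehicle for no effect and no enzyme for full effect.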 The method in brief: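 Enzymatic FLuc inhibition assay: compounds pre-exposed to luciferin/ATP (10 uM each) for 15 min, then purified P. pyralis enzyme at 10 nM added. Read-out: luminescence at 5 min.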

Molecules are shown by their SMILES. Values without a mark were called inactive. Inconclusive results are not listed. The source made the active and inactive calls. The call rests on the fitted dose curve; in most records, active means well fitted inhibition curve with a large enough effect; inconclusive means small, poorly fitted or top-dose-only effect; inactive means flat fitted curve, though single readings scatter.

As to `C=CC1(C)C=C2C(O)CC3C(C)(C(=O)O)CCCC3(C)C2CC1` (centres undefined), the Potency entry in assay [1], in assay [2] and in assay [3] was “inactive” throughout.

Consider `Cc1cc(N2CCCCC2)nc2ccccc12`, for which the Potency entry in assay [1], in assay [2] and in assay [3] was “inactive” each time.

As to `CCS(=O)(=O)N1CCC([C@@H](C)n2c(C)c(C(=O)NCc3c(OC)cc(C)[nH]c3=O)c3ccccc32)CC1`, the Potency result in assay [1], in assay [2] and in assay [3] was “inactive” in each case.

For `CC(C)CC(=O)O[C@@H]1OC=C(CO[C@@H]2O[C@H](CO[C@@H]3O[C@H](CO)[C@@H](O)[C@H](O)[C@H]3O)[C@@H](O)[C@H](O)[C@H]2O)[C@H]2C[C@H](O)[C@@H](CO)[C@@H]12`, the Potency entry in assay [1], in assay [2] and in assay [3] was “inactive” each time.

On to `COc1cc(C2c3cc(O)c(OC)cc3CC(CO)C2CO)ccc1O` (centres undefined), for which the Potency result in assay [2] was “inactive”.

As to `CC1(C)CCC(C)(C)c2cc3c(cc21)Sc1ccccc1N=C3c1ccc(C(=O)O)cc1`, the Potency result in assay [2] was “inactive”.

As for `CC(C)c1nc(N(C)S(C)(=O)=O)nc(-c2ccc(F)cc2)c1/C=C/[C@@H](O)C[C@@H](O)CC(=O)O`, the Potency entry in assay [2] and in assay [3] was “inactive” in each case.

With `Cn1c(=O)cc(N2CCCC(N)C2)n(Cc2ccccc2C#N)c1=O` (centres undefined), the Potency result in assay [2] and in assay [3] was “inactive” throughout.

In the case of `CCOc1ccc(C(Nc2ccccn2)c2ccc3ccc(C)nc3c2O)cc1C` (centres undefined), the Potency entry in assay [2] and in assay [3] was “inactive” throughout.

Consider `CCn1c2ccccc2c2cc(CNC)ccc21`, for which the Potency result in assay [2] and in assay [3] was “inactive” each time.

For the compound `CC1(C)CC2C3=CCC4C5(C)CCC(OC6OC(CO)C(O)C(OC7OC(CO)C(O)C(OC8OC(CO)C(O)C(OC9OC(COC%10OC(CO)C(O)C(O)C%10O)C(O)C(O)C9O)C8O)C7O)C6O)C(C)(C)C5CCC4(C)C3(C)CCC2(C(=O)O)CC1O` (centres undefined), the outcome in assay [2] is “inactive [at 9.73 µM]”. Besides, the activity change, negative = inhibition in assay [3] is -5.47% [at 11.6 µM].
